The structures appear in SMILES notation. Among all 220,000 compounds or so, about 530 (0.24%) were called active. For the sample, actives were picked, then their nearest neighbours and some compounds at random. Results with a measured potency or affinity are listed apart. Unmarked numbers belong to inactive results. No stated cut-off is given here; in the data, active means inhibition above about 13%; inconclusive means no clear call, values can overlap the other calls; inactive means below that.

We go through 96 molecules from PubChem BioAssay AID1376 (SRMLSC, 2008).

Bifunctional protein GlmU (Mycobacterium tuberculosis (strain ATCC 25618 / H37Rv)), sequence (P9WMN3 whole entry, looked up): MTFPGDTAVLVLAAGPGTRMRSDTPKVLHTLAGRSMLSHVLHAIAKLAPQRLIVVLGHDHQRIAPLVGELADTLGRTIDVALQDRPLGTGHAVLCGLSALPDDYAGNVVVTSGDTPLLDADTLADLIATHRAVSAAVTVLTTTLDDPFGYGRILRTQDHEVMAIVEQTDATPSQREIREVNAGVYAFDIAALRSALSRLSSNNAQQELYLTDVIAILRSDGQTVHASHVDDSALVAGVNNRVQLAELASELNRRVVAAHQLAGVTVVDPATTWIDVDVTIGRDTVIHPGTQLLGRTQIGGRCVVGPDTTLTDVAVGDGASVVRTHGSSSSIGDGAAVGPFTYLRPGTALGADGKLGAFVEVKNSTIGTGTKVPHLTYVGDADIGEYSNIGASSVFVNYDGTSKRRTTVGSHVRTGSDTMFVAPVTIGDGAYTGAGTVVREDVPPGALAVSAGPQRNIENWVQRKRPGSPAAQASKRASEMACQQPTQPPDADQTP

The experiment has as its target Bifunctional protein GlmU (Mycobacterium tuberculosis (strain ATCC 25618 / H37Rv)) (UniProt P9WMN3). The experiment in a line: inhibition of mycobacterial GlmU enzyme – biochemical, glucosamine-1-phosphate acetyltransferase (AID 1376).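 Further: 0% = complete reaction with vehicle and 100% = reaction without substrate.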 The settings on record: M. tuberculosis GlmU acetyltransferase enzyme assay; active compounds read high;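 tested at 30 µM in the primary screen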.
Take `CCOc1cccc(NC(=O)/C(C#N)=C\c2cccnc2)c1`: the inhibition – broadly, the drop in the measured response relative to a control, in per cent – was -1.75%. For `Cc1cccc(-c2nc3c(c(SCC(=O)N(C)C)n2)CCCC3)c1` the value was -3.93%. For `Cc1cccc2cc(/C=N/NC(=O)[C@H]3C[C@@H]3c3ccccc3)c(Cl)nc12` the value was -1.46%. For `CC1CC(=S)Nc2ccccc2N1C(=O)Nc1ccccc1` (stereo unspecified) the value was 1.98%. `O=C1NC(=S)N(Cc2ccco2)C(=O)/C1=C\c1cccs1`: the inhibition is 96% (active).

For `CCCNC(=O)c1ccc(CNc2c(N3CCC(C(=O)OCC)CC3)c(=O)c2=O)cc1`, the inhibition is -8.96%. The same measure for `O=C(NCCO)Nc1ccc2nc(-c3ccco3)c(-c3ccco3)nc2c1`: 19.4% (active). The same measure for `Cn1c(=O)c(C(=O)Nc2ncccc2O)c(O)c2ccccc21`: 2.25%; for `Fc1ccc(N2CCN(c3ncnc4nc[nH]c34)CC2)cc1`: 4.66%; for `CCN1CCN(C(=O)NCc2ccccc2)CC1`: -0.69%. For `CCn1c2ccccc2c2cc(NC(=O)CSc3nnc(-c4cccc(OC)c4)n3N)ccc21` the value was 14.2% (active).

Take `COc1ccc(OC)c(-c2oc3ccccc3c(=O)c2O)c1`: the inhibition is 0.78%. On to `O=C(/C=C/c1ccco1)Nc1ccccc1N1CCCC1`, for which the inhibition is -0.88%.

As to `Cc1ccccc1NC(=S)N(CCN(C)C)C(C)c1ccco1` (stereo unspecified), the inhibition was -1.1%. For `CC(C)CNC(CC(=O)Nc1cccc([N+](=O)[O-])c1)C(=O)O` (stereo unspecified) the value was 0.89%; for `COC(=O)CN(c1nc(C)c(Cl)c(OC)n1)S(=O)(=O)c1ccc(C)cc1`, 25.4% (active). For `Cc1noc(NS(=O)(=O)c2ccc(N/C=C\C(=O)c3ccncc3)cc2)c1C` the value was 3.38%; for `O=C(Nc1cccc(NC(=O)c2nccc3ccccc23)c1)c1ccco1`, -1.26%; for `Oc1ccc(NCc2ccccc2OCc2ccccc2F)cc1`, 1.2%. For `O=C(O)c1cc(-c2ccc(/C=N/Nc3ccc(Cl)cc3)o2)ccc1Cl` the value was -0.42%.

As to `CC(C)(C)NC(=S)Nc1ccc(Br)cc1`, the inhibition is 1.07%.

Take `Cc1c(C)n(C(=O)CSc2ncn[nH]2)c2ccccc12`: the inhibition was 1.07%. Turning to `CC1(c2ccccc2)CC(C)(C)N2C(=O)Cc3cccc1c32` (stereo unspecified), the inhibition is 2.59%. As to `Cc1[nH]c(=O)[nH]c(=O)c1/C=N/NC(=O)CCNC(=O)OC(C)(C)C`, the inhibition was -1.18%. With `Cc1cc2nc(=O)c(/C=C3\C=Nc4ccccc43)c(N)n2o1`, the inhibition is -5.38%. For `Cc1cccc(NC(=O)CN2C(=O)S/C(=C\c3ccc(-c4cccc(C(=O)O)c4C)o3)C2=O)c1` the value was 5.54%; for `O=C(c1ccccc1)N1CCN(Cc2c[nH]c3ccccc23)CC1`, -4.61%; for `O=c1c2ccccc2nc(N2CCCC2)n1-c1ccc(Cl)cc1`, 3.51%. The same measure for `COc1ccc(CCC(=O)Nc2cc(Cl)ccc2N2CCN(C)CC2)cc1`: -2.71%; for `CC1(c2nnc(Cc3ccccc3)o2)CC(c2ccc([N+](=O)[O-])cc2)=NO1` (stereo unspecified): -2.83%. Regarding `O=C(CN(Cc1cccs1)C(=O)CNS(=O)(=O)c1ccc(F)cc1)NCC1CCCO1` (stereo unspecified), the inhibition is 3.23%. For `CCOc1ccc(S(=O)(=O)N2CCN(C(=S)NC3CC3)CC2)cc1` the value was 4.79%; for `COc1ccccc1/C=N/NC(=O)C(=O)NCc1cccnc1`, 3.16%. The same measure for `N#C/C(=C\c1ccc(Cl)c([N+](=O)[O-])c1)c1ccccn1`: -1.14%; for `CCOC(=O)C1=C2NC(=O)c3ccccc3N2C(=O)C1`: 13.7% (active). With `Cc1ccc(-n2c(COc3cccc(C)c3)n[nH]c2=S)cc1`, the inhibition was 1.39%. Consider `O=C1C2C3C=CC(CC3)C2C(=O)N1/N=C/c1c(O)ccc2ccccc12` (stereo unspecified), for which the inhibition was -1.22%. The same measure for `CC(CO)Nc1nc(SCc2ccccc2)nc2sc3c(c12)CCC3` (stereo unspecified): -17.2%; for `Cc1cc(C)cc(NC(=O)C2CCCC2)c1`: 9.85%. For `Cc1c(Cl)cc(-n2cnnn2)cc1[N+](=O)[O-]` the value was 0.95%; for `CCN(CC)CCOC(c1ccccc1)c1ccc(C)cc1` (stereo unspecified), 13.5% (active). For `COc1ccc(/C=C/C(=O)C2CC2)cc1COc1cccc(C)c1C` the value was 1.77%; for `CC(C)(C)C(=O)n1nc(-c2ccccc2)oc1=O`, -3.45%.

On to `N#Cc1ccccc1OCC(=O)C1CC1`, for which the inhibition is 5.73%. In the case of `c1cnc2ccc(C(c3nnnn3C3CCCCC3)N3CCN4CCCC4C3)cc2c1` (stereo unspecified), the inhibition is -1.69%. For `COc1ccc(C(=O)NC(=S)Nc2ccc(N3CCCC3)cc2)cc1` the value was -3.46%; for `O=C(Cn1ccc([N+](=O)[O-])n1)N1CCCCC1`, 1.12%; for `Nc1ccc(Cc2ccc(N)c(O)c2)cc1O`, 13.4% (active). `Cc1c(Br)c(O)c(Br)c2sc(=O)oc12`: the inhibition is 14.6% (active). The same measure for `COc1cc(C(=O)Oc2ccc3c(c2)OCC3=O)cc(OC)c1OC`: 1.2%; for `CCOc1cc(CNCc2cccs2)ccc1OCC(=O)NC(C)(C)C`: 4.39%. The same measure for `CC(/C=C1\SC(=S)N(C(C(=O)O)C(C)C)C1=O)=C\c1ccccc1` (stereo unspecified): 3.64%. With `Cc1[nH]oc(=O)c1N=Nc1c(Cl)cccc1Cl`, the inhibition is 1.64%. As for `O=C(O)C(Cc1ccccc1)N1C(=O)/C(=C/c2ccccc2)SC1=S` (stereo unspecified), the inhibition was 7.96%. Turning to `CCc1cc2c(SCC(=O)C(C#N)=C3N(C)c4ccccc4N3C)ncnc2s1`, the inhibition is 15% (active). The same measure for `O=C(Nc1ccccc1)c1nnsc1S(=O)(=O)c1ccc(Cl)cc1`: 6.59%; for `O=c1cc(Cl)[nH]c(=O)n1CCNc1ncc(C(F)(F)F)cc1Cl`: -0.65%; for `CCOC(=O)Cn1c(-c2ccccc2)ccc(C#N)c1=O`: -5.69%. The same measure for `O=C(/C=C/c1ccco1)NC(=S)Nc1cc(-c2nc3ccccc3s2)ccc1Cl`: 13% (active); for `COc1ccc(NC(=O)CCS(=O)(=O)c2ccc3c(c2)CCCN3C(C)=O)cc1Cl`: -0.45%.

Consider `O=C(NCC1CCCO1)c1nc2c(nnn2Cc2ccccc2Cl)c(=O)[nH]1` (stereo unspecified), for which the inhibition was -1.69%. For `O=C(/C=C/c1ccc2ccccc2n1)N1CCN(S(=O)(=O)c2ccccc2F)CC1` the value was -1.23%. The same measure for `O=C(CC1Sc2ccccc2NC1=O)Nc1cccc(C(=O)O)c1` (stereo unspecified): -2.21%; for `COc1ccc2ccccc2c1C1CC(=O)N2CN(C)CSC2=C1C#N` (stereo unspecified): 13.8% (active). For `O=C(CSC1CN(C(c2ccccc2)c2ccccc2)C1)N/N=C/c1ccccc1` the value was 1.05%. For `CCCNC(=O)c1cc(-c2ccc(OC)cc2)n(CCCOC)c1C`, the inhibition was 4.42%.

Consider `CC1(C)CC(=O)C=C(NNC(=O)c2cccnc2)C1`, for which the inhibition is -2.32%. The same measure for `O=C(O)CCCN1C(=O)/C(=C\c2ccco2)SC1=S`: 23.1%; for `CCOC(=O)c1[nH]c2cc(OC)c(OC)cc2c1NC(=O)c1ccc2c(c1)OCO2`: 17.8% (active). The same measure for `O=C(CN1C(=O)NC2(CCCC2)C1=O)Nc1cccc(-c2nnc3n2CCCCC3)c1`: -0.57%. For `COc1ccc(S(=O)(=O)NCC2CCCN(C(=O)CNC(C)=O)C2)cc1` (stereo unspecified) the value was -0.35%; for `O=C1c2ccccc2C(=O)N1OCc1ccc(Cl)cc1`, -2.04%; for `Nc1c(C(=O)N2CCCCC2)sc(=S)n1-c1ccccc1`, -0.25%.

In the case of `CS(=O)(=O)N1CCC(C(=O)Nc2ccc(C(F)(F)F)cc2)CC1`, the inhibition was -0.68%. For `Cc1cc2nccc(-c3ccccn3)n2n1` the value was -6.43%; for `Cc1ccccc1C(=O)N1CCN(c2ccc([N+](=O)[O-])c(NCc3cccnc3)c2)CC1`, 14.5% (active); for `O=C(O)CCSCC(=O)c1ccc2c(c1)OCCO2`, -0.32%. For `CCC(C)(C)NC(=O)C(c1ccccc1)N(Cc1cccnc1)C(=O)c1csnn1` (stereo unspecified) the value was 0.49%. On to `COc1ccc2c(c1)c(C(=O)CN1CCC3(CC1)OCCO3)c(C)n2Cc1ccccc1`, for which the inhibition is -7.53%. For `O=C1c2cccc([N+](=O)[O-])c2C(=O)N1c1ccccc1` the value was 1.03%. On to `Cc1ccc(-c2nc(SCC(=O)NCC3CCCO3)c(-c3ccc(C)cc3)[nH]2)cc1` (stereo unspecified), for which the inhibition is -0.94%. In the case of `Cc1nn(Cc2c(Cl)cccc2Cl)c(C)c1NC(=O)CCCn1nc([N+](=O)[O-])c(Cl)c1C`, the inhibition is 0.47%. As to `Cc1cccc(Oc2ccc(NC(=O)c3ccccc3C(=O)O)cc2)c1`, the inhibition was 1.43%.

Consider `NS(=O)(=O)c1ccc(CNC(=O)NC2(c3ccccc3)CC2)cc1`, for which the inhibition is -5.17%. For `Cc1sc2nc(SCc3ccccc3)n(Cc3ccco3)c(=O)c2c1C` the value was -1.04%; for `O=S(=O)(c1ccccc1)c1cc(O)ccc1O`, 12.9% (active); for `O=C(/C=C/c1ccc(O)c(O)c1)OCCc1ccccc1`, -2.12%. For the molecule `Cc1ccc(/C=C2\SC(=S)N(C(Cc3ccccc3)C(=O)O)C2=O)cc1` (stereo unspecified), the inhibition is 5.14%. The same measure for `COC(=O)CCCC1=CC2=C(c3ccccc3)C(=O)C(C)(OC(=O)C3CCCC3)C(=O)C2=CN1C1CC1` (stereo unspecified): 1.9%; for `O=C(NC(=S)NNC(=O)c1ccccc1O)c1cccnc1`: 12.9% (active); for `S=C1NC2(CCS1)Oc1ccccc1C1CC(c3ccccc3)=NN12` (stereo unspecified): -6.7%. As for `O=C1N/C(=C/c2cccn2-c2ccc(F)cc2)C(=O)N1Cc1ccccc1`, the inhibition is -0.61%. For `CCO[C@@H]1OC(C(=O)Nc2ccccc2)=C[C@H](c2ccc(Br)cc2)[C@H]1CCCO` the value was 1.98%; for `COC(=O)c1ccc(S(=O)(=O)N2CCCCCC2)n1C`, 12.8% (active); for `Cc1cccc(C(=O)NC(Oc2ccccc2)C(Cl)(Cl)Cl)c1` (stereo unspecified), 0.69%. The same measure for `CCOc1ccccc1NC1=C(Cl)C(=O)N(c2ccccc2)C1=O`: 0.96%.
